Experimental data as given in PubChem BioAssay AID1159580 (chemical genetic matrix, 2015).
“And” between values parts separate entries of the source, which are not always exact repeats. Equal entries are not always repeated. Hit rate of the full screen: of about 5,500 compounds, about 2,000 (36%) were called active. Another 18% or so got no clear call; they are omitted. Rule as the data show it: active = normalized growth mostly below about 0.91 (no sharp cut-off); inconclusive = no clear call, values can overlap the other calls; inactive = mostly above about 0.92. The list shows a part of the results.

Test: chemical genetic growth profiling, strain panel (AID 1159580);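 also: tested at 20 µM; growth read once vehicle control cultures reached saturation at 30 °C; 1 = growth at the plate median or of vehicle wells; lower values mean less growth of the strain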
Conditions: S. cerevisiae deletion strains, growth OD

Measured: normalized growth

NC(=NCCCCCCN=C(N)N=C(N)Nc1ccc(Cl)cc1)N=C(N)Nc1ccc(Cl)cc1
active: locus YAL013W, strain DEP1, hits give low values 0.056 | locus YAL021C, strain ccr4, hits give low values 0.0662 | locus YAL026C, strain drs2, hits give low values 0.0626 | locus YAL030W, strain snc1, hits give low values 0.0546 | locus YBL061C, strain skt5, hits give low values 0.058 | locus YBR009C, strain hhf1, hits give low values 0.0582 | locus YBR021W, strain FUR4, hits give low values 0.0878 | locus YBR023C, strain chs3, hits give low values 0.0607 | locus YBR171W, strain sec66, hits give low values 0.0764 | locus YBR229C, strain ROT2, hits give low values 0.0485 | locus YBR231C, strain swc5, hits give low values 0.0617 | locus YBR279W, strain paf1, hits give low values 0.057 | locus YCL011C, strain gbp2, hits give low values 0.0584 | locus YCL016C, strain dcc1, hits give low values 0.0623 | locus YCL029C, strain bik1, hits give low values 0.0646 | locus YCL061C, strain MRC1, hits give low values 0.064 | locus YCL069W, strain vba3, hits give low values 0.0598 | locus YCR088W, strain abp1, hits give low values 0.0598 | locus YDL005C, strain med2, hits give low values 0.0712 | locus YDL035C, strain GPR1, hits give low values 0.0531 | locus YDL040C, strain nat1, hits give low values 0.0593 | locus YDL074C, strain BRE1, hits give low values 0.0847 | locus YDL101C, strain DUN1, hits give low values 0.0564 | locus YDL134C, strain PPH21, hits give low values 0.049 | locus YDL185W, strain tfp1, hits give low values 0.0606 | locus YDL192W, strain arf1, hits give low values 0.0624 | locus YDR001C, strain nth1, hits give low values 0.0588 | locus YDR069C, strain doa4, hits give low values 0.0603 | locus YDR101C, strain arx1, hits give low values 0.0584 | locus YDR137W, strain rgp1, hits give low values 0.0872 | locus YDR150W, strain NUM1, hits give low values 0.0563 | locus YDR159W, strain sac3, hits give low values 0.0896 | locus YDR162C, strain NBP2, hits give low values 0.0503 | locus YDR195W, strain ref2 0.121 | locus YDR297W, strain sur2, hits give low values 0.0547 | locus YDR318W, strain mcm21, hits give low values 0.0658 | locus YDR334W, strain swr1, hits give low values 0.0626 | locus YDR335W, strain msn5, hits give low values 0.0581 | locus YDR388W, hits give low values 0.0574 | locus YDR392W, strain spt3, hits give low values 0.0798 | locus YDR502C, strain sam2, hits give low values 0.0629 | locus YEL003W, strain gim4, hits give low values 0.0531 | locus YEL037C, strain rad23, hits give low values 0.0554 | locus YEL061C, strain CIN8 (second series), hits give low values 0.0594 | locus YEL061C, strain CIN8, hits give low values 0.0488 | locus YER015W, strain faa2, hits give low values 0.0825 | locus YER016W, strain bim1, hits give low values 0.058 | locus YER110C, hits give low values 0.0744 | locus YER111C, strain swi4, hits give low values 0.0705 | locus YER155C, strain BEM2 (second series), hits give low values 0.087 | locus YER155C, strain BEM2, hits give low values 0.0622 | locus YER167W, strain BCK2, hits give low values 0.0527 | locus YFR010W, strain ubp6, hits give low values 0.0674 | locus YGL078C, strain dbp3, hits give low values 0.65 | locus YGL086W, strain mad1, hits give low values 0.0564 | locus YGL167C, strain pmr1, hits give low values 0.0727 | locus YGL173C, strain kem1, hits give low values 0.0668 | locus YGL227W, strain vid30, hits give low values 0.0612 | locus YGL240W, strain doc1, hits give low values 0.0747 | locus YGL248W, strain PDE1, hits give low values 0.0464 | locus YGL253W, strain hxk2, hits give low values 0.0538 | locus YGR078C, strain PAC10, hits give low values 0.0508 | locus YGR135W, strain pre9, hits give low values 0.0694 | locus YGR229C, strain SMI1, hits give low values 0.0582 | locus YGR252W, strain gcn5, hits give low values 0.146 | locus YHR013C, strain ard1, hits give low values 0.103 | locus YHR027C, strain rpn1, hits give low values 0.058 | locus YHR030C, strain SLT2, hits give low values 0.051 and 0.102 | locus YHR079C, strain IRE1 (second series), hits give low values 0.0602 | locus YHR079C, strain IRE1, hits give low values 0.112 | locus YHR094C, strain hxt1, hits give low values 0.0587 | locus YHR129C, strain ARP1, hits give low values 0.0541 | locus YHR142W, strain chs7, hits give low values 0.0756 | locus YHR200W, strain rpn10, hits give low values 0.0614 | locus YIL066C, strain RNR3, hits give low values 0.0507 | locus YIL073C, strain SPO22, hits give low values 0.128 | locus YIL125W, strain kgd1, hits give low values 0.898 | locus YIR030C, strain dcg1, hits give low values 0.0593 | locus YJL092W, strain hpr5, hits give low values 0.0573 | locus YJL095W, strain BCK1 (second series), hits give low values 0.0565 | locus YJL095W, strain BCK1, hits give low values 0.0587 and 0.0988 | locus YJL115W, strain asf1, hits give low values 0.0702 | locus YJL129C, strain trk1, hits give low values 0.0784 | locus YJL134W, strain LCB3, hits give low values 0.0499 | locus YJL154C, strain vps35, hits give low values 0.0596 | locus YJL164C, strain tpk1, hits give low values 0.0644 | locus YJL166W, strain qcr8, hits give low values 0.0585 | locus YJL168C, strain set2, hits give low values 0.059 | locus YJL187C, strain SWE1 (second series), hits give low values 0.0495 | locus YJR043C, strain POL32, hits give low values 0.0601 | locus YJR066W, strain TOR1, hits give low values 0.00766
